Source: PubChem BioAssay
Activity calls are given as the source filed them.

What was measured:
[1] = tested on: PRMT1 (protein arginine N-methyltransferase 1); experiment: small molecules binding arginine methyltransferase PRMT1 – biochemical, small-molecule microarray, 635 nm fluorescence, primary screen (AID 1088); conditions: higher = more signal;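 further: binding of Prmt1 protein to compounds spotted on small-molecule microarray slides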
[2] = growth effects on S. cerevisiae YJM789 – YJM789 clinical isolate, OD600, 24 h, basal, primary screen (AID 1089); conditions: higher = more signal, called active from +8 up or from −8 down;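 further: growth of clinical yeast isolate S. cerevisiae YJM 789 seeded 1000 cells per well; test concentration not given here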
[3] = S. pombe growth modifiers, basal conditions – strain 972, OD600, 24 h, no modulator, primary screen (AID 1090);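 further: basal condition with compound alone and no growth modifier present; test concentration not given here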; conditions: S. pombe 972 growth, higher = more signal, called active from +8 up or from −8 down
[4] = budding yeast growth modifiers under rapamycin – strain BY4716, OD600, 96 h, primary screen (AID 1091); further: test concentration not given here; conditions: S. cerevisiae BY4716 + rapamycin, higher = more signal, called active from +8 up or from −8 down
[5] = molecular target: Torsin-1A-interacting protein 2 (Homo sapiens) (UniProt Q8NFQ8); experiment: small molecules binding lysate-expressed LULL1 – cell lysate, human LULL1 lysate, 635/667 nm fluorescence, primary screen (AID 1092); conditions: small-molecule microarray, hLULL1 lysate binding, 635 nm fluorescence; higher = more signal;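 further: probe is lysate of COS7 cells overexpressing human LULL1; score merges per-feature 667 nm fluorescence with signal-to-noise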
[6] = optical density change of DRC41 E. coli – strain DRC41, OD650, 24 h, E. coli filamentation project, primary screen (AID 1093);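 further: MC1000 strain lacking acrAB efflux and sulA so SOS filamentation is blocked; test concentration not given here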; conditions: E. coli DRC41 growth, higher = more signal, called active from +8 up or from −8 down
[7] = probe aLefty2 binding to arrayed compounds – biochemical, biotinylated probe, 635/667 nm fluorescence, primary screen (AID 1094); conditions: small-molecule microarray, higher = more signal;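 further: score merges spot fluorescence near 667 nm with spot signal-to-noise ratio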
[8] = tested on: Noggin (protein binding on small-molecule microarray); experiment: small molecules binding Noggin protein – biochemical, 635/667 nm fluorescence, primary screen (AID 1095); conditions: 635 nm fluorescence, higher = more signal;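 further: score merges 667 nm feature fluorescence with signal to noise over triplicate slides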
[9] = molecular target: Neurogenic locus notch homolog protein 3 (Homo sapiens) (UniProt Q9UM47); experiment: small molecules binding NOTCH3 protein – biochemical, 635/667 nm fluorescence, primary screen (AID 1096); conditions: small-molecule microarray, 635 nm fluorescence, higher = more signal
[10] = probe aEGFR binding to arrayed compounds – biochemical, biotinylated probe, 635/667 nm fluorescence, primary screen (AID 1097); conditions: small-molecule microarray, higher = more signal;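 further: probe is a biotinylated anti-EGFR antibody binding compounds printed on slides; score combines fluorescence near 667 nm and signal to noise of each spot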

Sequence of Torsin-1A-interacting protein 2 (Homo sapiens) (Q8NFQ8 whole entry, looked up): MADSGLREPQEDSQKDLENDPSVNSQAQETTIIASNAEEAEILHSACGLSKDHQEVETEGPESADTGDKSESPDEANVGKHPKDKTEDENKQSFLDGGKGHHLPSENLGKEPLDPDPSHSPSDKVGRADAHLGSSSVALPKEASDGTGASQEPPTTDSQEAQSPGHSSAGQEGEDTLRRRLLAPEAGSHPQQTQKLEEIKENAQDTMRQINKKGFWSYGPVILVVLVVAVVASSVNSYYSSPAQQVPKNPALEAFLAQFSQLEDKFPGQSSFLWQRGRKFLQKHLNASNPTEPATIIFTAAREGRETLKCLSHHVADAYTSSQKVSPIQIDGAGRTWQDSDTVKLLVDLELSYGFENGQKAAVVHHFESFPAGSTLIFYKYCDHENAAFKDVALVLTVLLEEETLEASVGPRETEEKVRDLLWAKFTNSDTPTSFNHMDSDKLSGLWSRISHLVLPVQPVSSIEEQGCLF
Sequence of Neurogenic locus notch homolog protein 3 (Homo sapiens) (Q9UM47 whole entry, looked up): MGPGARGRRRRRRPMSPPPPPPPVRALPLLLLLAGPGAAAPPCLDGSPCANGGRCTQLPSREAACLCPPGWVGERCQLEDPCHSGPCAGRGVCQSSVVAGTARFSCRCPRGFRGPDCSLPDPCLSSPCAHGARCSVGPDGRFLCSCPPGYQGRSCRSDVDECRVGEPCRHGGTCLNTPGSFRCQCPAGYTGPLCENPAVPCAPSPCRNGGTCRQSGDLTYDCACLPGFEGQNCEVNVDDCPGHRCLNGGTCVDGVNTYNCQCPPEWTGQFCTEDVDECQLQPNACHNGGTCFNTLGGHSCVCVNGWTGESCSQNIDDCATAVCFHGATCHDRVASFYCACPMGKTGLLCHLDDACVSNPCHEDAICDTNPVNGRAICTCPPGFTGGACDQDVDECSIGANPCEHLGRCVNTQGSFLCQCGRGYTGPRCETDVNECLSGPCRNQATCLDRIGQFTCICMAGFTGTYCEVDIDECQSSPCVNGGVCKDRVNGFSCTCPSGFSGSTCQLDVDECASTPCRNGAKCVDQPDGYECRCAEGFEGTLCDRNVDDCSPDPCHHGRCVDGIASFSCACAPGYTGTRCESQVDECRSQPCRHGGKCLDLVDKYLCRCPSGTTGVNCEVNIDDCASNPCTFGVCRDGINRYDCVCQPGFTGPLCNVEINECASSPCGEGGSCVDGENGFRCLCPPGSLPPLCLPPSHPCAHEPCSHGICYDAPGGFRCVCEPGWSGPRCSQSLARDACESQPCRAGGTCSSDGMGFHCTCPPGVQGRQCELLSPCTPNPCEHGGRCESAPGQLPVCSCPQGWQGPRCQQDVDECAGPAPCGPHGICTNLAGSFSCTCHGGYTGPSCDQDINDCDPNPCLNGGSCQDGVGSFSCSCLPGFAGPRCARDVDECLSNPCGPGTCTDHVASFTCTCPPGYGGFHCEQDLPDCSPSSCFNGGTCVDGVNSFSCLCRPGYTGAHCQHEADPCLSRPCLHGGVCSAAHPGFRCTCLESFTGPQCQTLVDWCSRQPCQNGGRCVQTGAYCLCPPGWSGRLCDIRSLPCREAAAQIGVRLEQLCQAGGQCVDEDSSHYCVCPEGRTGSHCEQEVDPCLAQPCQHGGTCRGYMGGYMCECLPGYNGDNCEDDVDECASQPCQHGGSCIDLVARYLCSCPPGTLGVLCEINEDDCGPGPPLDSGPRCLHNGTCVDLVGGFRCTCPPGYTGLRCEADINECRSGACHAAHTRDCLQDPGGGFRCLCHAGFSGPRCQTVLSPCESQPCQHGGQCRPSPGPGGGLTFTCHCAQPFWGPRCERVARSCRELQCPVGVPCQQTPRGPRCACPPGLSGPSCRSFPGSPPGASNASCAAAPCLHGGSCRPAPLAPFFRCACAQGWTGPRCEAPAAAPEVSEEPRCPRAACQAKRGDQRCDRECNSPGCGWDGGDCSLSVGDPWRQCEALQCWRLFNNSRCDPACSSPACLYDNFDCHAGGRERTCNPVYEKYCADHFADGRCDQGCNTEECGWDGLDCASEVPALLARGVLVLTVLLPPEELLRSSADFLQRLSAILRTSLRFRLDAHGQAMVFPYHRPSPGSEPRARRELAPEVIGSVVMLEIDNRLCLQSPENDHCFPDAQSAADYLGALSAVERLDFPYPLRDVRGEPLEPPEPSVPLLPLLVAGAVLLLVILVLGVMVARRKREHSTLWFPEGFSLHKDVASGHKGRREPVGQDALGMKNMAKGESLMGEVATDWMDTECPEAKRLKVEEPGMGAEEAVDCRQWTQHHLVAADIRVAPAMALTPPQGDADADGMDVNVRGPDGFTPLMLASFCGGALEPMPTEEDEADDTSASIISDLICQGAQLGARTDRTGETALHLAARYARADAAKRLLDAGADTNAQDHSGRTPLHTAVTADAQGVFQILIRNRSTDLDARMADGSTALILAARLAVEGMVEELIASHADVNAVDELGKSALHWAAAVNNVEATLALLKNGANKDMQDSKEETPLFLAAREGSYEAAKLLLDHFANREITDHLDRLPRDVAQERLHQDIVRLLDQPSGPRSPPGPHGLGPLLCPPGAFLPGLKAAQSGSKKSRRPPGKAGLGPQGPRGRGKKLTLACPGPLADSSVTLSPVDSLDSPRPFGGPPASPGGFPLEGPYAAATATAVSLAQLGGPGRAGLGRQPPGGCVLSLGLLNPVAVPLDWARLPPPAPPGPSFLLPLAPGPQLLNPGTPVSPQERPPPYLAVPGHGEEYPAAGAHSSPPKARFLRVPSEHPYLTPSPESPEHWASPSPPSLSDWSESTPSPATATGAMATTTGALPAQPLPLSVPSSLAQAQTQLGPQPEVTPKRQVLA

| Compound | composite z-score [1] | z-score [2] | z-score [3] | z-score [4] | composite z-score [5] | z-score [6] | composite z-score [7] | composite z-score [8] | composite z-score [9] | composite z-score [10] |
| --- | --- | --- | --- | --- | --- | --- | --- | --- | --- | --- |
| O=C1CS(=O)(=O)C(c2cccc([N+](=O)[O-])c2)N1c1ccccc1 (stereo not given) | -0.0065 | -2.58 (inactive) | -2.56 (inactive) | -0.811 (inactive) | 1.85 | 0.672 (inactive) | 0.554 | 0.253 | 0.336 | 0.583 |
| [N-]=[N+]=Nc1ccccc1C[C@]1(C(=O)O)COC(c2ccc(OCCCO)cc2)=N1 | -0.767 | -0.458 (inactive) | -0.88 (inactive) | 0.559 (inactive) | 1.66 | -0.408 (inactive) | -0.195 | -0.476 | -0.609 | -0.0079 |
| CO[C@H]1O[C@H](CO)[C@@H](OC(=O)CCc2ccccc2)[C@@H]2OC(=O)[C@@H](Cc3ccccc3)C/C=C/C[C@H](Cc3ccccc3)C(=O)O[C@@H]12 | 1.35 | -0.0668 (inactive) | 0.0286 (inactive) | 5.61 (inactive) | 1.25 | 0.241 (inactive) | -0.119 | 0.435 | 0.922 | -0.067 |
| COCCCNC(=O)[C@@]1(CCC(=O)OC(C)(C)C)N=C(c2ccc(OCCCO)cc2)O[C@H]1c1ccccc1N=[N+]=[N-] | 1.27 | -0.197 (inactive) | 0.362 (inactive) | -0.875 (inactive) | 3.13 | 1.21 (inactive) | 0.644 | -0.0445 | 0.377 | 0.458 |
| O=C1C2C=CC(C(O)C3CC=CCC3)N(Nc3ccccc3)C2C(=O)N1c1ccccc1 (stereo not given) | 1.24 | 0.399 (inactive) | -0.428 (inactive) | 0.662 (inactive) | 3.09 | -1.6 (inactive) | 0.401 | -0.146 | 1.06 | 0.153 |
| C=CC[C@H](OC(=O)Nc1ccc(SC)cc1)c1ccc(O)c2ccccc12 | 1.54 | -23.9 (active) | -19.8 (active) | -1.38 (inactive) | 2.8 | 1.42 (inactive) | -0.112 | 1.1 | 1.1 | -0.128 |
| C=C[C@H]1C(C(=O)OCC)=CC[C@@H](c2ccccc2)N1S(=O)(=O)c1ccc(C)cc1 | 0.895 | 0.293 (inactive) | 1.12 (inactive) | 1.86 (inactive) | 2.94 | -0.558 (inactive) | 0.174 | 0.705 | 1.13 | -0.0531 |
| COCCOC(=O)N1C(=O)[C@@]2(c3cc(C#CC4(O)CCCCCC4)ccc31)[C@H](C(=O)N1CCc3cc(OC)c(OC)cc3C1)[C@H]1C(=O)O[C@H](c3ccccc3)[C@H](c3ccccc3)N1[C@@H]2c1ccc(OCCO)cc1 | 1.54 | 1.98 (inactive) | 0.932 (inactive) | 4.4 (inactive) | 2.03 | 0.0446 (inactive) | -0.0585 | 1.3 | 1.09 | -0.0234 |
| CCC1=C2CN(Cc3ccccc3)[C@@H](C(=O)Cc3ccccc3)C2C=CCC1 (stereo not given in full) | -0.279 | -0.273 (inactive) | -2.18 (inactive) | -0.728 (inactive) | 2.47 | 0.673 (inactive) | -0.164 | 0.751 | 0.841 | -0.177 |
| [N-]=[N+]=Nc1ccccc1C[C@]1(C(=O)NCCN2CCOCC2)COC(c2ccc(OCCCO)cc2)=N1 | 1.29 | -0.877 (inactive) | -2.27 (inactive) | -1.46 (inactive) | 3.03 | 2.56 (inactive) | 0.194 | 0.0424 | 0.0221 | 0.0433 |
| CCCCC(=C=CC[C@H](O)c1ccc(OCCO)cc1)CCO | -0.0461 | -0.879 (inactive) | -0.982 (inactive) | -1.02 (inactive) | 2.24 | -0.0915 (inactive) | -0.179 | -0.124 | -0.65 | -0.232 |
| CC(=O)NCCCC[C@@H]1NC(=O)[C@@H]2C[C@H](C(=O)NCCCCCN)[C@H](c3ccc(O)cc3)N2C1=O | 1.32 | 0.0163 (inactive) | -0.747 (inactive) | 0.536 (inactive) | 2.25 | 2.29 (inactive) | 0.5 | 0.61 | 1.14 | 0.328 |
| COc1ccc([Si](C)(C)[C@@H]2[C@@H](CCO)O[C@]3(C(=O)N(Cc4cccc(NC(=O)[C@H](C)O)c4)c4ccccc43)[C@H]2C)cc1 | 1.54 | 1.84 (inactive) | 0.193 (inactive) | 34.6 (active) | 2.84 | -0.327 (inactive) | -0.159 | 0.474 | 0.662 | -0.152 |
| C=CCN1Cc2ccccc2[C@@H]2OC(c3ccc(OCCCO)cc3)=N[C@]2(CC=C)C1=O | 1.57 | -0.98 (inactive) | -2.8 (inactive) | -0.926 (inactive) | 3.15 | 0.924 (inactive) | 0.188 | 1.84 | 1.03 | 0.434 |
| CC(C)NC(=O)[C@@]1(C)c2ccccc2C(=O)N(Cc2ccc(OC(F)(F)F)cc2)[C@H]1c1ccc(CO)cc1 | 0.911 | 0.738 (inactive) | -0.784 (inactive) | -1.38 (inactive) | 2.32 | -1.55 (inactive) | -0.221 | -0.748 | -0.284 | -0.349 |
| NC(=O)NCC#Cc1ccc2c(c1)[C@]1(C(=O)N2)[C@H](c2ccccc2OCCO)N2[C@H](c3ccccc3)[C@H](c3ccccc3)OC(=O)[C@H]2[C@@H]1C(=O)NC[C@H](O)c1ccccc1 | 0.415 | 1.5 (inactive) | 1.32 (inactive) | 3.89 (inactive) | 1.06 | 2.36 (inactive) | 0.448 | -0.0053 | -0.112 | -0.162 |
| CC1CC/C=C\[C@H]2OC34C=CCN(c5ccc(Cl)cc5)C(=O)[C@H]3N(C(C)CO)C(=O)[C@]4(C)C2C(=O)O1 (stereo not given in full) | -0.678 | -0.0407 (inactive) | -0.738 (inactive) | 0.334 (inactive) | -1.05 | 0.108 (inactive) | -0.0099 | -0.603 | -0.984 | -0.173 |
| COC(=O)[C@@]1(Cc2ccc(OC)cc2)[C@H]2c3cc(C(=O)N(C)C)n(Cc4ccc(C)o4)c3C[C@H]2CN1C(=O)c1ccccc1 | 0.549 | -0.529 (inactive) | 0.805 (inactive) | 0.0527 (inactive) | 3.6 | 0.527 (inactive) | 0.347 | -0.263 | 0.916 | 0.229 |
